The text below walks through data of PubChem BioAssay AID1159580 (chemical genetic matrix, 2015).

The structures appear in SMILES notation. The whole screen tested about 5,500 compounds, of which about 2,000 (36%) were called active. Another 18% or so got no clear call; they are omitted. Some of the results follow. Unmarked numbers belong to inactive results. Rule as the data show it: active = normalized growth mostly below about 0.91 (no sharp cut-off); inconclusive = no clear call, values can overlap the other calls; inactive = mostly above about 0.92.

This assay is described as follows: chemical genetic growth profiling, strain panel (AID 1159580).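 Also: tested at 20 µM; growth read once vehicle control cultures reached saturation at 30 °C; 1 = growth at the plate median or of vehicle wells; lower values mean less growth of the strain.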 The conditions noted are these: S. cerevisiae deletion strains, growth OD.
Where [1] appears, read: locus YAL013W, strain DEP1, stronger effect = lower value.
Setting [2] is: locus YDR150W, strain NUM1, stronger effect = lower value.
Setting [3] is: locus YGR078C, strain PAC10, stronger effect = lower value.
[4] abbreviates: locus YMR307W, strain GAS1, stronger effect = lower value.
Setting [5] is: locus YNL322C, strain KRE1, stronger effect = lower value.
[6] abbreviates: locus YPL055C, strain LGE1, stronger effect = lower value.
Setting [7] is: locus YAL040C, strain CLN3, stronger effect = lower value.
The mark [8] stands for this setting: locus YCL061C, strain MRC1 (second series), stronger effect = lower value.
Setting [9] is: locus YDR363W, strain ESC2, stronger effect = lower value.
[10] abbreviates: locus YER002W, strain NOP16, stronger effect = lower value.
Where [11] appears, read: locus YNL128W, strain TEP1, stronger effect = lower value.
[12] abbreviates: locus YNL175C, strain NOP13, stronger effect = lower value.
Setting [13] is: locus YNL197C, strain WHI3, stronger effect = lower value.
Setting [14] is: locus YNL224C, strain SQS1, stronger effect = lower value.
Setting [15] is: locus YOR083W, strain WHI5 (second series), stronger effect = lower value.

As for `c1ccc(-c2ccc(-c3csc(-c4cccnc4)n3)cc2)cc1`, the normalized growth under setting [1] was 1.01; the normalized growth (locus YBR229C, strain ROT2, stronger effect = lower value) was 1.02; the normalized growth (locus YCL061C, strain MRC1, stronger effect = lower value) was 0.951; the normalized growth (locus YDL101C, strain DUN1, stronger effect = lower value) was 0.972; the normalized growth under setting [2] is 1; the normalized growth (locus YEL061C, strain CIN8, stronger effect = lower value) is 1.01. The normalized growth is 0.997 under setting [3]; 1.04 (locus YHR030C, strain SLT2, stronger effect = lower value); 1.01 (locus YHR087W, strain rtc3, stronger effect = lower value); 0.979 (locus YJL187C, strain SWE1, stronger effect = lower value); 0.975 (locus YJR043C, strain POL32, stronger effect = lower value); 1.03 (locus YJR075W, strain HOC1, stronger effect = lower value). The normalized growth is 1.02 (locus YKL190W, strain CNB1, stronger effect = lower value); 1.01 (locus YLR039C, strain RIC1, stronger effect = lower value); 1.02 (locus YLR058C, strain SHM2 (second series), stronger effect = lower value); 0.991 (locus YLR085C, strain ARP6, stronger effect = lower value); 1.09 (locus YLR262C, strain YPT6, stronger effect = lower value); 1 (locus YML094W, strain GIM5, stronger effect = lower value). Further, the normalized growth is 1.02 (locus YMR219W, strain ESC1, stronger effect = lower value); 0.992 (locus YMR263W, strain SAP30, stronger effect = lower value); 0.896 under setting [4]; 0.956 (locus YNL153C, strain GIM3, stronger effect = lower value); 1.04 (locus YNL298W, strain CLA4 (second series), stronger effect = lower value); 1.03 under setting [5]. The normalized growth is, setting by setting: (locus YNR030W, strain Alg12, stronger effect = lower value) 1.01; (locus YOL006C, strain TOP1, stronger effect = lower value) 1.08; under setting [6], 0.944; (locus YPL241C, strain CIN2, stronger effect = lower value) 0.979; (locus YPR135W, strain CTF4, stronger effect = lower value) 1.08.
Regarding `CNc1ccc2oc(C[C@H]3O[C@@]4(CC[C@H]3C)O[C@H]([C@H](C)C(=O)c3ccc[nH]3)[C@H](C)C[C@H]4C)nc2c1C(=O)O`, the normalized growth under setting [1] was 0.976; the normalized growth under setting [7] is 0.929; the normalized growth under setting [8] was 0.951; the normalized growth under setting [9] is 0.928; the normalized growth under setting [10] was 0.997; the normalized growth under setting [11] was 0.98. Also, the normalized growth is, setting by setting: under setting [12], 0.907 (active); under setting [13], 0.853 (active); under setting [14], 0.924; under setting [15], 0.906.
In the case of `CCCCCC(O)c1cccc(OCc2ccc3ccccc3n2)c1` (stereo not given), the normalized growth reads like this: under setting [1], 0.958; under setting [7], 0.958; under setting [8], 0.984; under setting [2], 1; under setting [9], 0.976; under setting [10], 1.01. For the same molecule, the normalized growth under setting [3] was 0.982; the normalized growth (locus YGR229C, strain SMI1, stronger effect = lower value) is 0.942; the normalized growth under setting [4] is 0.996; the normalized growth under setting [11] is 1; the normalized growth under setting [12] was 0.995; the normalized growth under setting [13] was 0.995. Further, the normalized growth under setting [14] is 0.99, the normalized growth under setting [5] was 0.972, the normalized growth under setting [15] was 0.873 and the normalized growth under setting [6] was 0.973.
